According to PubChem BioAssay AID2315 (National Center for Advancing Translational Sciences (NCATS), 2010):
“And” between values parts separate entries of the source, which are not always exact repeats. Equal entries are not always repeated. The campaign covered roughly 290,000 compounds. About 27,000 (9.3%) were called active. Rule as the data show it: active = inhibition mostly above about 28% (no sharp cut-off); inactive = mostly below about 43%. Only a selection was taken, and actives are over-represented in it overall.

assay: A qHTS for Small Molecule Inhibitors of Shiga Toxin; details: Vero cells, Shiga toxin protein synthesis inhibition reporter; at 38.7 µM, stronger effect = higher value; also: 0% is about no effect

SMILES | inhibition
CCNC(=O)N1CCCC(C(=O)c2ccc(-c3ccccc3)cc2)C1 (stereo not given) | 36.1% (active)
O=C(C[n+]1ccccc1)N/N=C/c1ccc(O)cc1 | 30.3% (inactive)
Cc1nc2cc(NC(=O)NCc3ccccc3)ccc2o1 | 44.8% (active)
COc1ccc(C(=O)Nc2sc(C)c(C)c2CN2CCOCC2)cc1 | 82.5% (active)
Nc1nonc1-c1noc(-c2ccc(Br)o2)n1 | 24.2% (inactive)
Fc1ccccc1N=C1Nc2cccc3cccc1c23 | 59% (active)
Cc1ccc(/C=N/NC(=O)CNC(=O)COc2ccccc2)o1 | -15.5% (inactive)
Cc1ccc(-c2cn3cc(C)ccc3n2)cc1 | -49.3% (inactive)
CC(=O)N1CCN(C(=O)C2(NC(=O)Nc3ccc(C)cc3)CCCCC2)CC1 | 23.1% (inactive)
Cc1cc(NC(=O)CSc2nnc(-c3ccc(Cl)s3)o2)no1 | 20.2% (inactive)
Cc1cc(C(=O)NC2CC(C)(C)Cc3c2cnn3-c2ccccc2)n[nH]1 (stereo not given) | -14.3% (inactive)
Cc1noc(NS(=O)(=O)c2ccc(NC(=O)C34CCC(CC3)C4)cc2)c1C | 0.59% (inactive)
O=C(c1cn(-c2ccccc2)nc1-c1cccnc1)N1CCCCC1 | -13.3% (inactive)
COC(=O)c1ccc(N2CCOCC2)c(NC(=O)c2ccc3c(c2)OCCO3)c1 | 17.9% (inactive)
COc1ccc(CCNC(=O)CN2C(=O)COc3ccc(S(=O)(=O)N4CCCC4)cc32)cc1OC | 22.2% (inactive)
COc1ccccc1C(=O)N/C(=C/c1ccc2c(c1)OCO2)C(=O)Nc1cccc(C(=O)O)c1 | -9.43% (inactive)
CC(C)(C)C1C/C(=C/c2ccco2)C(=O)/C(=C/c2ccco2)C1 (stereo not given) | 46.5% (active)
O=S(=O)(c1cccc(-c2cn3ccccc3n2)c1)N1CCCC1 | 16.7% (inactive)
Cc1c(C(=O)NCCN(C)C)oc2ccc(S(=O)(=O)N3CCCC3)cc12 | -2.78% (inactive)
CCN(CC)S(=O)(=O)c1ccc(Cl)c(C(=O)NCCN2CCOCC2)c1 | -6.97% (inactive)
COc1ccc(CCNC(=O)c2c(C)nn(-c3ccccc3)c2Cl)cc1 | 15.3% (inactive)
O=C(Nc1ccnn1C1CCN(Cc2cccc(OCCO)c2)CC1)C1CCCC1 | -5.27% (inactive)
CCOC(=O)N1CCN(CC(=O)Nc2cc(C)nn2-c2nc3ccccc3s2)CC1 | -4.88% (inactive)
Cc1cc(C(=O)COC(=O)CNC(=O)c2ccc(F)cc2)c(C)n1Cc1ccco1 | 109% (active)
O=C(CN1CCN(c2ccccn2)CC1)NC1CCCCC1 | -9.42% (inactive)

SMILES | inhibition
Cc1ccc(NC(=O)Cc2nnc(SCC(=O)Nc3nncs3)n2C)cc1 | -6.25% (inactive)
Cc1ccc2c(c1)N(CC(=O)N1CCOCC1)C(=O)CO2 | -3.54% (inactive)
O=C(Nc1nnc(S(=O)(=O)N2CCOCC2)s1)c1cccc(Br)c1 | 31.4% (active)
Cc1ccc(CC(=O)Nc2cccc(C#N)c2)cc1 | 25.6% (inactive)
O=C(COc1ccccc1Cl)N1CCCCCCC1 | 36.9% (inactive)
O=C(/C=C/c1cccc(C(F)(F)F)c1)N1CCN(c2ccccn2)CC1 | -28.6% (inactive)
COc1ccc(S(=O)(=O)NC(C)C(=O)NCc2ccncc2)cc1Cl (stereo not given) | -1.67% (inactive)
c1ccc2sc(SNC3CCCCC3)nc2c1 | 25.3% (inactive)
Cn1cnc2c1c(=O)n(Cc1ccccc1C#N)c(=O)n2C | -8.82% (inactive)
COc1ccc(S(=O)(=O)n2cnc3ccccc32)c(C)c1 | -9.95% (inactive)
O=C(COc1ccc(S(=O)(=O)N2CCOCC2)cc1Cl)N1CCOCC1 | -5.97% (inactive)
O=C(NCC(=O)N1CCN(c2ccccc2O)CC1)c1ccc2ccccc2c1 | 22.1% (inactive)
S=C(NCc1cccnc1)Nc1ccc(Cl)cc1Cl | 23.4% (inactive)
CC(C)(C)OC(=O)NC(Cc1ccccc1)C(=O)NC(CSC1CCCCO1)C(=O)NN (stereo not given) | -14.3% (inactive)
Cc1nn(Cc2ccccc2)c(Cl)c1C(=O)OC1CCOC1=O (stereo not given) | -17.1% (inactive)
O=C(CSCc1c(F)cccc1Cl)NCC1CCCO1 (stereo not given) | -5.03% (inactive)
CC1CCCN(c2ccc(C(=O)NCCc3ccccc3)cn2)C1 (stereo not given) | 78.5% (active)
CCN1C(=S)N[C@@H](CCc2ccccc2)[C@H](C(=O)OC)[C@H]1C | -2.85% (inactive) and 15.7% (inactive)
O=C(O)c1cccc2c1C(=O)N(C1CCCC1)C2 | -4.27% (inactive)
O=C(NNC(=O)c1cccnc1)Nc1ccccc1 | 2.5% (inactive)
COCc1ccc(CN2CCC(Oc3ccc(C(=O)NCc4ccccn4)cc3)CC2)o1 | -9.34% (inactive)
O=C(NCC1CCCO1)/C(=C/c1ccc(Cl)cc1)NC(=O)c1ccccc1 (stereo not given) | -1.77% (inactive)
Clc1cc(NC2CCCCC2)ncn1 | -10.3% (inactive)
CC(C)(C)c1ccc(Cn2nnc3c(=O)[nH]c(C4CCCN(C(=O)c5ccco5)C4)nc32)cc1 (stereo not given) | 2.02% (inactive)
COc1ccc2occ(C(=O)c3ccc(N=C(C)N(C)C)cc3)c2c1 | 62% (active)

SMILES | inhibition
CCc1nc2ccc(C(=O)N3CCN(c4cccc(Cl)c4)CC3)cc2nc1CC | -14% (inactive)
O=C(Nc1ccc(OCC(=O)N2CCOCC2)cc1)c1cc(F)c(F)cc1Cl | 24.7% (inactive)
Cc1ccc(NC(=O)c2csc3c2CCCC3)cc1 | 110% (active)
NS(=O)(=O)c1ccc2nc(NC(=O)CS(=O)(=O)c3ccc(F)cc3)sc2c1 | -4.57% (inactive)
CCc1ccc(/C=C2\SC(N3CCOCC3)=NC2=O)cc1 | 42.9% (inactive)
Cc1cc(F)ccc1NC(=S)NCCc1ccccc1 | 6.98% (inactive)
COc1cccc(OCc2nnc3n2N=C(c2ccccc2)C(CC(=O)O)S3)c1 (stereo not given) | -9.17% (inactive)
CC(=O)c1cnc(SCCN2C(=O)c3ccccc3C2=O)nc1C | -12.2% (inactive)
CCSc1ccccc1C(=O)Nc1ccc2c(c1)OCO2 | 45.1% (inactive)
COc1ccccc1N(CC(=O)N/N=C(\C)c1ccccc1O)S(=O)(=O)c1ccc(C)cc1 | -3.24% (inactive)
O=C(N/N=C/c1ccccc1O)/C(=C/c1ccccc1)CCO | 51.6% (active)
O=C(NNS(=O)(=O)c1ccc(F)cc1)C1CCCCC1 | -10.2% (inactive)
O=C(N/N=C\c1cccc(Br)c1)c1ccccc1-n1cccc1 | 14.5% (inactive)
O=S(=O)(NCCc1ccncc1)c1ccccc1 | -5.04% (inactive)
CCCc1ccc(OCC(O)CN2CCN(C(=O)OCC)CC2)cc1 (stereo not given) | -4.04% (inactive)
COc1cc(S(=O)(=O)N2CCN=C2c2ccccc2)ccc1Cl | -4.87% (inactive)
Oc1ccc(/C=N/Nc2ccc(C(F)(F)F)cn2)cc1O | 108% (active)
Cc1ccc(OCC(=O)NCCCNC(=O)c2cccnc2)cc1C | -10.2% (inactive)
Cc1ccccc1Nc1nc(N)nc(CSc2ccccc2)n1 | 87.7% (active)
COc1ccc(-c2nonc2NC(=O)c2oc3ccc(F)cc3c2C)cc1OC | -3.6% (inactive)
Cc1cc(C(=O)OCC(=O)Nc2nnc(C(C)C)s2)c2ccccc2n1 | -2.62% (inactive)
COCCN1C(=O)N(c2ccc(Cl)cc2)C(=O)C1CC(=O)Nc1cc(OC)cc(OC)c1 (stereo not given) | 0.637% (inactive)
O=C1C2C(c3ccccc3)CC=CC2C(c2ccoc2)N1Cc1ccccc1 (stereo not given) | -1.21% (inactive)
COc1ccc(OC)c(C(=O)c2coc3ccc(OC)cc23)c1 | -7.11% (inactive)
COc1ccc(N=C(C)c2sc3ccccc3c2O)cc1 | 122% (active)

SMILES | inhibition
OC(COc1ccc(F)cc1Cl)CN1CCc2ccccc2C1 (stereo not given) | 16.9% (inactive)
Nc1[nH][nH]c(=O)c1N=Nc1ccc2c(c1)OCO2 | 74.5% (active)
COCCCNC(=O)Cn1cc(C(=O)C2CC2)c2ccccc21 | -8.71% (inactive)
CC(C)(C)c1ccc(C(CC(=O)O)NS(=O)(=O)Cc2ccccc2)cc1 (stereo not given) | 17% (inactive)
COc1ccc(S(=O)(=O)n2nc(C)c(S(=O)(=O)N3CCOCC3)c2C)cc1 | 13.2% (inactive)
CCOc1ccc(N(CC(=O)NCC2CCCO2)S(=O)(=O)c2ccc(C)cc2)cc1 (stereo not given) | -4.82% (inactive)
CC(NC(=O)C(=O)NN=C1CCC(C(C)(C)C)CC1)c1ccccc1 (stereo not given) | -9.73% (inactive)
CC(=O)c1cc(-c2ccccc2)n(CC(=O)NC2CCCCC2)c1C | 26.5% (inactive)
COC(=O)c1ccc(NCC(=O)N2CCCCCC2)cc1 | 110% (active)
COc1ccc(S(=O)(=O)Nc2ccc(O)c(Sc3nc4ccccc4s3)c2)cc1 | -14.7% (inactive)
Cc1ccccc1C1=NC(C(F)(F)F)(C(F)(F)F)c2c(n(-c3ccc(F)cc3)c(=O)[nH]c2=O)N1 | 2.62% (inactive)
O=C(NCc1ccco1)C(=O)c1cn(CC(=O)N2CCCCCC2)c2ccccc12 | 27.2% (inactive)
Cc1ccc2c(c1)N(CC(=O)NCCCN1CCCCC1)C(=O)c1cccnc1O2 | 2.73% (inactive)
Cc1ccc(N(CC(=O)Nc2cccc(N(C)S(C)(=O)=O)c2)S(C)(=O)=O)cc1 | -15.9% (inactive)
O=C(NCc1ccccc1Cl)C1CCN(S(=O)(=O)c2cccc3nonc23)CC1 | 9.83% (inactive)
CC(C)c1ccc(-c2noc(C3CCCN(S(C)(=O)=O)C3)n2)cc1 (stereo not given) | 64.2% (active)
CC1CCN(S(=O)(=O)c2ccc3c(ccn3CC(=O)O)c2)CC1 | -22.5% (inactive)
O=C(Nc1ccc(Cl)cn1)Nc1cccs1 | 65.7% (active)
CCOc1cc(/C=C2\SC(N3CCCC(C)C3)=NC2=O)ccc1O (stereo not given) | 60.1% (active)
COc1cccc(C(=O)NNC(=O)c2ccccc2Br)c1 | -5.95% (inactive)
Cc1nc2ccccc2c(=O)n1NC(=O)c1ccc(Cl)c([N+](=O)[O-])c1 | -9.41% (inactive)
COc1cccc(CNc2nc3nc4c(c(=O)n3[nH]2)CCC4)c1 | -7.62% (inactive)
C=C(C)C(=O)O[C@H]1C/C(C)=C\C(=O)/C=C(\C)[C@H](O)[C@@H]2OC(=O)C(=C)[C@@H]21 | 60% (active)
COc1ccc(-c2csc3nc(-c4ccccc4F)oc(=O)c23)cc1OC | 1.32% (inactive)
CCN(CC)CCCNC(=O)COc1ccc2oc3c(c2c1)CCCC3 | -7.61% (inactive)
